# Measurements from PubChem BioAssay (Tox21).
# A number with no mark means an inactive call. Records with an inconclusive call do not appear. A call without a number means that no potency is given here. Activity calls are given as the source filed them. Calls follow the shape of the dose curve; as a rule, active = well fitted curve in the direction sought with a large enough effect in the repeat runs; inconclusive = weak or mixed curves; inactive = no such curve, though single readings can be large; an effect the other way counts as inactive or inconclusive.
# What was measured:
# [1] = A CellTox Green Cytotoxicity Assay to monitor cytotoxicity in HEK293 cells - 24 hour (AID 1224875); also: nearly all actives have a fitted effect of over 45% in size; also: potency is read from the fitted curve at half-maximal effect; as to activity change: series mostly up to about 77 µM
# Summary of the method: (§1)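 Read-out: fluorescence of a cell-impermeant cyanine dye staining DNA of dead cells, proportional to cytotoxicity. HEK293, 600 cells/well with reagent, compound (23 nL DMSO) added after 5 h; reads at 0, 8, 16, 24, 32, 40 h.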
# [2] = A CellTox Green Cytotoxicity Assay to monitor cytotoxicity in HepG2 cells - 16 hour (AID 1224876); also: nearly all actives have a fitted effect of over 45% in size; also: potency is read from the fitted curve at half-maximal effect
# Summary of the method: (§2)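 HepG2, 600 cells/well premixed w/ CellTox Green; 5 h settle, 37 C/5% CO2; pintool cpd add (DMSO); 37 C, 40 h; fluorescence read at 0, 8, 16, 24, 32, 40 h.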
# [3] = qHTS RealTime-Glo MT Cell Viability Assay in HepG2 cells - 32 hour (AID 1224877); also: nearly all actives have a fitted effect of over 55% in size; also: potency is read from the fitted curve at half-maximal effect
# Summary of the method: (§3)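 Viability was tracked continuously by NanoLuc luminescence from prosubstrate reduced by living HepG2 cells, at successive time points over 40 h of compound exposure. Cells with reagent were preincubated 5 h at 37 °C before compound addition.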
# [4] = A CellTox Green Cytotoxicity Assay to monitor cytotoxicity in HepG2 cells - 24 hour (AID 1224878); also: nearly all actives have a fitted effect of over 45% in size; also: potency is read from the fitted curve at half-maximal effect
# Summary of the method: as §2
# [5] = A CellTox Green Cytotoxicity Assay to monitor cytotoxicity in HepG2 cells - 40 hour (AID 1224879); also: nearly all actives have a fitted effect of over 40% in size; also: potency is read from the fitted curve at half-maximal effect
# Summary of the method: as §2
# [6] = qHTS RealTime-Glo MT Cell Viability Assay in HEK293 cells - 0 hour (AID 1224880); also: nearly all actives have a fitted effect of over 45% in size; also: potency is read from the fitted curve at half-maximal effect; as to activity change, negative = cytotoxicity: top concentration of the series differs between compounds
# Summary of the method: (§4)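 Luminescence readout at each listed time point; HEK293, 600 cells/well, RealTime-Glo MT reagent added with cells; compounds pinned (23 nL in DMSO) after 5 h at 37 C; continuous culture at 37 C.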
# [7] = A CellTox Green Cytotoxicity Assay to monitor cytotoxicity in HEK293 cells - 32 hour (AID 1224881); also: nearly all actives have a fitted effect of over 40% in size; also: potency is read from the fitted curve at half-maximal effect
# Summary of the method: as §1
# [8] = A CellTox Green Cytotoxicity Assay to monitor cytotoxicity in HepG2 cells - 0 hour (AID 1224882); also: nearly all actives have a fitted effect of over 35% in size
# Summary of the method: as §2
# [9] = A CellTox Green Cytotoxicity Assay to monitor cytotoxicity in HepG2 cells - 32 hour (AID 1224883); also: nearly all actives have a fitted effect of over 50% in size; also: potency is read from the fitted curve at half-maximal effect
# Summary of the method: as §2
# [10] = A CellTox Green Cytotoxicity Assay to monitor cytotoxicity in HEK293 cells - 8 hour (AID 1224884); also: nearly all actives have a fitted effect of over 35% in size
# Summary of the method: as §1
# [11] = qHTS RealTime-Glo MT Cell Viability Assay in HepG2 cells - 16 hour (AID 1224885); also: nearly all actives have a fitted effect of over 50% in size; also: potency is read from the fitted curve at half-maximal effect
# Summary of the method: as §3
# [12] = qHTS RealTime-Glo MT Cell Viability Assay in HEK293 cells - 24 hour (AID 1224886); also: nearly all actives have a fitted effect of over 50% in size; also: potency is read from the fitted curve at half-maximal effect; as to activity change, negative = cytotoxicity: top concentration of the series differs between compounds
# Summary of the method: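 Viability tracked continuously by luminescence as live cells reduce a prosubstrate for NanoLuc; HEK293 cells preincubated 5 h, compound-treated at 37 C, and read at 0, 8, 16, 24, 32 and 40 h.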
# [13] = qHTS RealTime-Glo MT Cell Viability Assay in HEK293 cells - 8 hour (AID 1224887); also: nearly all actives have a fitted effect of over 50% in size; also: potency is read from the fitted curve at half-maximal effect; as to activity change, negative = cytotoxicity: top concentration of the series differs between compounds
# Summary of the method: as §4
# [14] = A CellTox Green Cytotoxicity Assay to monitor cytotoxicity in HEK293 cells - 16 hour (AID 1224888); also: nearly all actives have a fitted effect of over 35% in size; also: potency is read from the fitted curve at half-maximal effect
# Summary of the method: as §1
# [15] = qHTS RealTime-Glo MT Cell Viability Assay in HepG2 cells - 0 hour (AID 1224889); also: nearly all actives have a fitted effect of over 50% in size
# Summary of the method: as §3
# [16] = A CellTox Green Cytotoxicity Assay to monitor cytotoxicity in HepG2 cells - 8 hour (AID 1224890); also: nearly all actives have a fitted effect of over 45% in size
# Summary of the method: as §2
# [17] = qHTS assay to identify small molecule antagonists of the estrogen receptor alpha (ER-alpha) signaling pathway using the BG1 cell line in the presence of 0.1 nM 17-beta-estradiol - cell viability counter screen (AID 1259241); also: nearly all actives have a fitted effect of over 40% in size
# Summary of the method: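 VM7Luc4E2 cells (endogenous ER-alpha, 4×ERE-luciferase), hormone-starved 5 days in charcoal-stripped FBS, were treated with compounds plus 0.1 nM 17beta-estradiol for 22 hr at 37C; viability read in same wells as CellTiter-Fluor live-cell protease fluorescence.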
# [18] = qHTS assay to identify small molecule antagonists of the androgen receptor (AR) signaling pathway using the MDA cell line in the presence of 0.5 nM R1881 - cell viability counter screen (AID 1259242); also: nearly all actives have a fitted effect of over 45% in size
# Summary of the method: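 Live-cell protease fluorescence, CellTiter-Fluor, 30 min at 37C. Cells: MDA-kb2, 3,000/well, preincubated 5 hr. Compounds plus 0.5 nM R1881 final, 16 hr, 37C, 0% CO2.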
# [19] = biological target: Androgen receptor (Homo sapiens) (UniProt P10275); experiment: qHTS assay to identify small molecule antagonists of the androgen receptor (AR) signaling pathway using the MDA cell line in the presence of 0.5 nM R1881 (AID 1259243); also: nearly all actives have a fitted effect of over 50% in size; also: potency is read from the fitted curve at half-maximal effect
# Sequence of Androgen receptor (Homo sapiens) (P10275 whole entry, looked up): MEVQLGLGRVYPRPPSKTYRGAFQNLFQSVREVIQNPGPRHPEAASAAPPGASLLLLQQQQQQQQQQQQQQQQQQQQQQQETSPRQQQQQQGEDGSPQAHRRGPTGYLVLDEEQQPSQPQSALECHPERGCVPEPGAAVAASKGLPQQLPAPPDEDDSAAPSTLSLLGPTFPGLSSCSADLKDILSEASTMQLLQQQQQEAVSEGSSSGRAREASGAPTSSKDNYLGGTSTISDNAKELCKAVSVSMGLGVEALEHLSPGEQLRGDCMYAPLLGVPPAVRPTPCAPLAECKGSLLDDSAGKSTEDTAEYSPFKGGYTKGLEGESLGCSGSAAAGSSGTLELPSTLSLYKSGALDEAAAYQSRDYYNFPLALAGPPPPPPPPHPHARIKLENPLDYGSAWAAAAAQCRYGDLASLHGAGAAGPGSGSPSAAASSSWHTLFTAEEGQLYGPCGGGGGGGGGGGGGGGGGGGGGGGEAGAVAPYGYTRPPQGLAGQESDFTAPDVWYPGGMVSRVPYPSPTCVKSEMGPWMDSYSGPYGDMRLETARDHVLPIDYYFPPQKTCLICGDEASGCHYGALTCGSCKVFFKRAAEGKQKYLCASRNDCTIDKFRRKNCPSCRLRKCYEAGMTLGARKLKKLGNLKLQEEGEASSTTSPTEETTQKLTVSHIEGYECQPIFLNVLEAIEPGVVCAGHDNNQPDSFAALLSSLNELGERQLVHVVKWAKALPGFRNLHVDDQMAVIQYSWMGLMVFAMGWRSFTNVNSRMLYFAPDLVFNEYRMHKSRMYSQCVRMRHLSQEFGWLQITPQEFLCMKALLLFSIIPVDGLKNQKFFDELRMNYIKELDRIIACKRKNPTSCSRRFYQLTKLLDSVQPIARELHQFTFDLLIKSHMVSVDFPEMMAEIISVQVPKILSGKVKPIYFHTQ
# Summary of the method: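 MDA-kb2, MMTV-luc (AR/GR elements); 3,000 cells/well; cpd + 0.5 nM R1881 final; 16 hr 37C, 0% CO2; ONE-Glo 30 min RT; luminescence.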
# [20] = biological target: Estrogen receptor (Homo sapiens) (UniProt P03372); experiment: qHTS assay to identify small molecule antagonists of the estrogen receptor alpha (ER-alpha) signaling pathway using the BG1 cell line in the presence of 0.1 nM 17-beta-estradiol (AID 1259244); also: nearly all actives have a fitted effect of over 50% in size; also: potency is read from the fitted curve at half-maximal effect
# Sequence of Estrogen receptor (Homo sapiens) (P03372 whole entry, looked up): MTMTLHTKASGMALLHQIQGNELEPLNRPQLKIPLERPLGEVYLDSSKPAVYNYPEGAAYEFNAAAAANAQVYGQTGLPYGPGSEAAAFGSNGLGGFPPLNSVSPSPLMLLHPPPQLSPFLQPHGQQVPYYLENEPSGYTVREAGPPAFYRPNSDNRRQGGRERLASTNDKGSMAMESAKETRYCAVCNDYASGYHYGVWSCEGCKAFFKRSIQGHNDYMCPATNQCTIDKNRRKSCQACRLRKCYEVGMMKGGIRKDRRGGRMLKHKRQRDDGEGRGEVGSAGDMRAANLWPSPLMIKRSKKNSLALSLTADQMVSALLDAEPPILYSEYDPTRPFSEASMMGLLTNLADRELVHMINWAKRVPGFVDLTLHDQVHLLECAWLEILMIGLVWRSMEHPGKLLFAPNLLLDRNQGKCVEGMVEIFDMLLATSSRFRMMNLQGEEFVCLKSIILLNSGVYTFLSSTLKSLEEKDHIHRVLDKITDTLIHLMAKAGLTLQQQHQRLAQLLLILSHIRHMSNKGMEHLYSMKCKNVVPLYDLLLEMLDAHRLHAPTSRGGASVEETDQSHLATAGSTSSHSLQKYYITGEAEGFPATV
# Summary of the method: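 Luminescence after ONE-Glo (30 min, room temperature) measured ERE-luciferase activity in VM7Luc4E2 cells treated 22 h with compound and 0.1 nM final 17beta-estradiol as stimulator.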
structure (smiles),measurement,setting,value
Cc1c(Cl)c(=O)oc2cc(O)ccc12,Potency,[1],inactive
same,Potency,[2],inactive
same,Potency,[3],inactive
same,Potency,[4],inactive
same,Potency,[5],inactive
same,Potency,[6],inactive
same,Potency,[7],inactive
same,Potency,[8],inactive
same,Potency,[9],inactive
same,Potency,[10],inactive
same,Potency,[11],inactive
same,Potency,[12],49 µM (active)
same,Potency,[13],43.6 µM (active)
same,Potency,[14],inactive
same,Potency,[15],inactive
same,Potency,[16],inactive
Cn1c(=O)[nH]c2ncn(C)c2c1=O,Potency,[1],inactive
same,Potency,[2],inactive
same,Potency,[3],inactive
same,Potency,[4],inactive
same,Potency,[5],inactive
same,Potency,[6],inactive
same,Potency,[7],inactive
same,Potency,[8],inactive
same,Potency,[9],inactive
same,Potency,[10],inactive
same,Potency,[11],inactive
same,Potency,[12],inactive
same,Potency,[13],inactive
same,Potency,[14],inactive
same,Potency,[15],inactive
same,Potency,[16],inactive
same,Potency,[17],inactive
same,Potency,[18],inactive
same,Potency,[19],inactive
same,Potency,[20],inactive
CC(C)(C)c1cc(CCC(=O)OCCSCCOC(=O)CCc2cc(C(C)(C)C)c(O)c(C(C)(C)C)c2)cc(C(C)(C)C)c1O,Potency,[1],inactive
same,Potency,[2],inactive
same,Potency,[3],inactive
same,Potency,[4],inactive
same,Potency,[5],inactive
same,Potency,[6],inactive
same,Potency,[7],inactive
same,Potency,[8],inactive
same,Potency,[9],inactive
same,Potency,[10],inactive
same,Potency,[11],inactive
same,Potency,[12],inactive
same,Potency,[13],inactive
same,Potency,[14],inactive
same,Potency,[15],inactive
same,Potency,[16],inactive
same,Potency,[17],inactive
same,Potency,[18],inactive
same,Potency,[19],inactive
same,Potency,[20],inactive
O=C1c2ccccc2C(=O)c2c(Cl)cccc21,Potency,[1],inactive
same,Potency,[2],inactive
same,Potency,[3],inactive
same,Potency,[4],inactive
same,Potency,[5],inactive
same,Potency,[6],inactive
same,Potency,[7],inactive
same,Potency,[8],inactive
same,Potency,[9],inactive
same,Potency,[10],inactive
same,Potency,[11],inactive
same,Potency,[14],inactive
same,Potency,[15],inactive
same,Potency,[16],inactive
same,Potency,[17],inactive
same,Potency,[20],inactive
CN1CC[C@H](c2c(O)cc(O)c3c(=O)cc(-c4ccccc4Cl)oc23)[C@H](O)C1,Potency,[1],inactive
same,Potency,[2],inactive
same,Potency,[3],inactive
same,Potency,[4],0.268 µM (active)
same,Potency,[5],0.239 µM (active)
same,Potency,[7],inactive
same,Potency,[8],inactive
same,Potency,[9],0.213 µM (active)
same,Potency,[10],inactive
same,Potency,[11],inactive
same,Potency,[12],0.151 µM (active)
same,Potency,[13],inactive
same,Potency,[15],inactive
same,Potency,[16],inactive
same,Potency,[17],inactive
same,Potency,[18],inactive
same,Potency,[19],0.0944 µM (active)
CN1CCN(c2ccccc2/C=C2\SCCN(c3ccc(Cl)c(Cl)c3)C2=O)CC1,Potency,[1],49 µM (active)
same,Potency,[2],49 µM (active)
same,Potency,[3],21.9 µM (active)
same,Potency,[4],24.5 µM (active)
same,Potency,[5],19.5 µM (active)
same,Potency,[6],inactive
same,Potency,[7],49 µM (active)
same,Potency,[8],inactive
same,Potency,[9],21.9 µM (active)
same,Potency,[11],43.6 µM (active)
same,Potency,[12],12.3 µM (active)
same,Potency,[14],49 µM (active)
same,Potency,[15],inactive
same,Potency,[17],inactive
same,Potency,[20],inactive
Oc1ccc(C2(c3ccc(O)c(C4CCCCC4)c3)CCCCC2)cc1C1CCCCC1,Potency,[1],inactive
same,Potency,[2],34.7 µM (active)
same,Potency,[3],34.7 µM (active)
same,Potency,[4],34.7 µM (active)
same,Potency,[5],24.5 µM (active)
same,Potency,[6],49 µM (active)
same,Potency,[7],inactive
same,Potency,[8],inactive
same,Potency,[9],34.7 µM (active)
same,Potency,[10],inactive
same,Potency,[11],38.9 µM (active)
same,Potency,[12],38.9 µM (active)
same,Potency,[14],inactive
same,Potency,[15],inactive
same,Potency,[20],43.3 µM (active)
COc1cc2ncnc(Nc3cccc(Cl)c3)c2cc1OC,activity change,[1],"-0.939% [at 15.8 µM, active compounds read high]"
same,cytotoxicity increase,[2],-17.7% [at 15.8 µM]
same,"activity change, negative = cytotoxic",[3],8.78% [at 15.8 µM]
same,cytotoxicity,[4],-17.9% [at 15.8 µM]
same,cytotoxicity increase,[5],-19.3% [at 15.8 µM]
same,"activity change, negative = cytotoxicity",[6],-2.52% [at 15.8 µM]
same,cytotoxicity increase,[7],0.0774% [at 15.8 µM]
same,cytotoxicity,[8],-14.6% [at 15.8 µM]
same,cytotoxicity increase,[9],-17.4% [at 15.8 µM]
same,cytotoxicity increase,[10],-7.13% [at 15.8 µM]
same,"activity change, negative = cytotoxic",[11],-11.4% [at 15.8 µM]
same,"activity change, negative = cytotoxicity",[12],-2.37% [at 15.8 µM]
same,activity change,[14],"-3.26% [at 15.8 µM, active compounds read high]"
same,"activity change, negative = cytotoxicity",[15],-27.3% [at 15.8 µM]
same,cytotoxicity increase,[16],-18% [at 15.8 µM]
same,"activity change, negative = cytotoxicity",[17],-7.05% [at 19 µM]
same,"viability change, negative = cytotoxic",[18],-6.19% [at 19 µM]
same,"activity, negative = inhibition",[19],23.3% [at 19 µM]
CCOC(=O)C1=NN(c2ccc(Cl)cc2Cl)C(C)(C(=O)OCC)C1 (centres undefined),Potency,[1],inactive
same,Potency,[2],inactive
same,Potency,[3],inactive
same,Potency,[4],inactive
same,Potency,[5],inactive
same,Potency,[6],inactive
same,Potency,[7],inactive
same,Potency,[8],inactive
same,Potency,[9],inactive
same,Potency,[10],inactive
same,Potency,[11],inactive
same,Potency,[14],inactive
same,Potency,[15],inactive
same,Potency,[16],inactive
same,Potency,[17],inactive
same,Potency,[19],30.6 µM (active)
C=Cc1ccncc1,Potency,[1],inactive
same,Potency,[2],inactive
same,Potency,[3],inactive
same,Potency,[4],inactive
same,Potency,[5],inactive
same,Potency,[6],inactive
same,Potency,[7],inactive
same,Potency,[8],inactive
same,Potency,[9],inactive
same,Potency,[10],inactive
same,Potency,[11],inactive
same,Potency,[12],inactive
same,Potency,[13],inactive
same,Potency,[14],inactive
same,Potency,[16],inactive
same,Potency,[17],inactive
same,Potency,[19],inactive
Cc1cc(C)c(O)c(C(C)(C)C)c1,Potency,[1],24.5 µM (active)
same,Potency,[2],inactive
same,Potency,[3],inactive
same,Potency,[4],inactive
same,Potency,[5],inactive
same,Potency,[6],inactive
same,Potency,[7],27.5 µM (active)
same,Potency,[8],inactive
same,Potency,[9],inactive
same,Potency,[10],inactive
same,Potency,[11],inactive
same,Potency,[12],inactive
same,Potency,[13],inactive
same,Potency,[16],inactive
same,Potency,[17],inactive
same,Potency,[19],inactive
same,Potency,[20],inactive
CC(CC(C)(C)C)CC(C)(C)CC(C)(C)C (centres undefined),Potency,[1],inactive
same,Potency,[2],inactive
same,Potency,[3],inactive
same,Potency,[4],inactive
same,Potency,[5],inactive
same,Potency,[6],inactive
same,Potency,[7],inactive
same,Potency,[8],inactive
same,Potency,[9],inactive
same,Potency,[10],inactive
same,Potency,[11],inactive
same,Potency,[12],inactive
same,Potency,[13],inactive
same,Potency,[14],inactive
same,Potency,[15],inactive
same,Potency,[16],inactive
same,Potency,[17],inactive
same,Potency,[18],inactive
same,Potency,[19],inactive
Nc1cc([N+](=O)[O-])cc(Cl)c1O,Potency,[1],inactive
same,Potency,[2],inactive
same,Potency,[3],inactive
same,Potency,[4],inactive
same,Potency,[5],inactive
same,Potency,[7],inactive
same,Potency,[8],inactive
same,Potency,[9],inactive
same,Potency,[10],inactive
same,Potency,[11],inactive
same,Potency,[12],inactive
same,Potency,[13],inactive
same,Potency,[14],inactive
same,Potency,[15],inactive
same,Potency,[16],inactive
same,Potency,[17],inactive
same,Potency,[18],inactive
same,Potency,[20],inactive
